High-throughput results (PubChem BioAssay)
fixLJ activator: activators of Burkholderia fixLJ two-component system | z-score (test concentration not listed) | B. multivorans fixK-promoter GFP reporter, 18 h; stronger effect = higher value | hit rate 0.3% among 29,000 | AID 1918990;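 active means replicate mean overnight rise in green fluorescent reporter signal, 3 or more SD over negative controls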
* = called active by the depositor; ! = repeats disagree. Shown is part of a subset that was picked to be rich in hits.

SMILES	fixLJ activator
Cc1cnn(C2(C(=O)O)CCN(Cc3nc4ccccc4nc3C)CC2)c1	1.97
Cn1cc(CNS(=O)(=O)Cc2ccc(Cl)cc2F)cn1	-1.11
Cc1ccc2nc(-c3c[nH]c4ccccc34)c(Nc3ccccc3C)n2c1	-0.83
CCOC(=O)COc1ccc(C2C(C(=O)OC)=C(C)NC3=C2C(=O)c2ccccc23)cc1Cl (stereo unspecified)	4.06*
Cc1c(NC(=O)N2CCCN(C(=O)C3CCC3)CC2)cnn1C	1.02
COc1ccc(NC(=O)CSc2oc(-c3cccs3)nc2S(=O)(=O)c2ccc(C)cc2)c(OC)c1	-1.31
CSCCC(NC(=O)N(C)Cc1cnn(-c2cccc(C)c2)c1)C(=O)O (stereo unspecified)	-1.66
CCCSc1ccc(NC(=O)NCCc2c[nH]c(=O)[nH]c2=O)cc1	0.89
O=C(c1cncc(N2CCC(O)[C@@](Cc3ccccc3)(C(=O)O)C2)n1)N1CCCC1 (stereo partly specified)	-0.77
CCCN(CCC)CCCNC(=O)Cn1ncc2c3ccccc3n(Cc3ccc(F)cc3)c2c1=O	-1.67
O=C(C1CC1)N1CCc2cc(Br)cc(S(=O)(=O)N3CCN(c4cccc(Cl)c4)CC3)c21	-1.06
CCN1CCc2nc3sc(C(=O)c4ccccc4)c(N)c3cc2C1	25.9*
CN(CCCn1cccn1)c1cc(-c2ccc(F)cc2)nc2ccnn12	-0.3
COC1COCC1NS(=O)(=O)c1cc(-c2cc(C(F)(F)F)on2)oc1C (stereo unspecified)	0.79
COc1ccccc1C(=O)Nc1ccc(OCc2cc(=O)n3cc(C)sc3n2)cc1	0.27
CC(CCc1ccccc1)NC(=O)Cn1ncc2c3ccccc3n(Cc3ccccc3F)c2c1=O (stereo unspecified)	-1.75
COc1ccc(OCC2CCCN(C(=O)c3ccc4nc(C)[nH]c4c3)C2)cc1 (stereo unspecified)	3.36*
CC(CCc1ccccc1)NC(=O)Cn1ncc2c3ccccc3n(Cc3ccccc3)c2c1=O (stereo unspecified)	-2.66
Cc1nc2ccc(C(=O)N3CCCC4(CCc5cn[nH]c54)C3)cc2[nH]1 (stereo unspecified)	-0.79
Cc1nn(C)c(C)c1CCc1n[nH]c(Cc2cccs2)n1	0.57
Cc1cn2c(=O)cc(COc3ccc(NC(=O)c4cccc(F)c4)cc3)nc2s1	0.24
COc1ccccc1-c1c(C)nn(C)c1NC(=O)C(C)N1CCN(C)CC1 (stereo unspecified)	-1.13
CNC(=O)C1(NC(=O)Nc2ccc(-n3ccnc3)c(Cl)c2)CCCCC1	-1.15
CN1CC2(CCCN(Cc3noc(C(C)(C)C)n3)C2)OC1=O (stereo unspecified)	-4.16
COCCCNC(=O)c1cc2c(s1)CCOC21CCN(C(=O)CN)CC1	-0.19
SMILES	fixLJ activator
Cc1ccc(NC(=O)c2ccccc2Br)c(C(=O)c2ccccc2)c1	0.54
CCCCC(=O)OC1=C(C(=O)c2ccccc2)N(C)S(=O)(=O)c2ccccc21	2.27
COCc1cc(N(C)Cc2nc3ccccc3s2)n2nccc2n1	0.71
CCOc1ccc(-n2c(=O)c3c(C)c(C)sc3n(CC(=O)c3ccccc3)c2=O)cc1	3.22*
CCOc1cc(C(c2c(C)[nH]n(-c3ccccc3)c2=O)c2c(C)[nH]n(-c3ccccc3)c2=O)ccc1O	3.29*
COc1ccccc1C(=O)Nc1cccc(OCc2cc(=O)n3c(C)csc3n2)c1	-1.6
C=CCC1C=CCC(CC=C)N1S(=O)(=O)c1ccsc1C(=O)O (stereo unspecified)	-0.91
CN(C)C(=O)N1CCCn2nc(CNC(=O)CCc3ccncc3)cc2C1	-1.15
CCCC1CCc2sc(C(=O)NCc3cn4nc(C)sc4n3)cc2C1 (stereo unspecified)	-0.23
COc1cccc(C(=O)NCC2CCN(C(=O)CC3NC(=O)NC3=O)CC2)c1 (stereo unspecified)	0.5
CN(Cc1ccccc1)C(=O)Cn1ncc2c3ccccc3n(Cc3cccc(Cl)c3)c2c1=O	5.53*
CN1C(C(=O)c2ccccc2)=C(NC(=O)c2ccccc2Br)c2ccccc2S1(=O)=O	3.63*
COc1ccc(NC(=O)CSc2oc(-c3cccs3)nc2S(=O)(=O)c2ccccc2)c(OC)c1	3.66*
CN1CCc2nc3sc(C(=O)c4ccc(F)cc4)c(N)c3cc2C1	0.72
CCOc1cc(Br)c(C2C(C(=O)OC)=C(C)NC3=C2C(=O)c2ccccc23)cc1OCC (stereo unspecified)	-0.42
Cc1noc(C)c1CN1C(=O)C2CCC1CN(Cc1ccccn1)C2 (stereo unspecified)	-2.29
CCc1cn[nH]c1C1CCN(C(=O)C(C)n2cc(C)cn2)CC1 (stereo unspecified)	-1.17
COc1ccc(-n2ccnc2-c2nccn2C2c3ccccc3CC2O)cc1 (stereo unspecified)	0.6
CC(=O)N1CCc2cc(Br)cc(S(=O)(=O)N3CCN(c4cccc(C(F)(F)F)c4)CC3)c21	3.26*
CCCN1CCCC(CNS(=O)(=O)c2cc(-c3cc(C(F)(F)F)on3)oc2C)C1 (stereo unspecified)	-1.54
CCC(=O)N1CCc2cc(Br)cc(S(=O)(=O)N3CCN(c4ccccc4)CC3)c21	0.14
O=C(CC1=CSC2=NCCN12)NCCCOc1cccnc1	-0.92
O=C(Cn1ncc2c3ccccc3n(Cc3cccc(Cl)c3)c2c1=O)N1CCCCC1	1.99
Cc1[nH]n(-c2ccccc2)c(=O)c1C(c1cc(Cl)ccc1O)c1c(C)[nH]n(-c2ccccc2)c1=O	-4.28
O=C(CCCn1cncn1)N1CC(O)C(Cc2ccc3ccccc3n2)C1 (stereo unspecified)	0.8
SMILES	fixLJ activator
COc1ccc(OCC2CCCN(C(=O)C3CCN(C(C)=O)CC3)C2)cc1 (stereo unspecified)	2.1
COc1cccc(NC(CNS(=O)(=O)c2ccc(Cl)cc2)c2ccccc2)c1 (stereo unspecified)	4.19*
O=C(NC1COCC1Cc1ccncc1)c1ccc(-c2cccc(F)c2)cc1 (stereo unspecified)	-1.77
COc1cccc(C(=O)N2CC3CCC(C2)N(CC2CCC2)C3=O)c1O (stereo unspecified)	0.82
CC(C)=CCOC1CCOCC1NC(=O)c1ccncc1O (stereo unspecified)	-0.39
CCN(CC)CCCNC(=O)Cn1ncc2c3ccccc3n(Cc3ccccc3)c2c1=O	-2.03
O=C(Cn1ncc2c3ccccc3n(Cc3ccccc3)c2c1=O)NCc1cccs1	-0.73
O=C(Cn1ncc2c3ccccc3n(Cc3cccc(Cl)c3)c2c1=O)NCCCN1CCCCC1	16.1*
O=C(Cn1ncc2c3ccccc3n(Cc3cccc(Cl)c3)c2c1=O)NCc1cccs1	10.7*
COc1cc(C(=O)NC(C)c2nncn2C2CCCC2)ccc1O (stereo unspecified)	-0.18
O=C(Cn1ncc2c3ccccc3n(Cc3cccc(Cl)c3)c2c1=O)NCCCc1ccccc1	19.5*
CCN1CCC(C(=O)N2CCC3OCc4cnnn4C3C2)CC1 (stereo unspecified)	-0.93
Cc1ccc(-c2cc(C(F)(F)F)n3ncc(-c4ccccc4)c3n2)cc1	0.44
COc1cccc(NC(CNS(=O)(=O)c2ccc(C)cc2)c2ccccc2)c1 (stereo unspecified)	1.02
CCOc1cc(C2C(C(=O)OC)=C(C)NC3=C2C(=O)c2ccccc23)c(Br)cc1OC (stereo unspecified)	-0.22
Cc1cc(C(=O)Nc2ccc(NC(=O)c3ccco3)c(C)c2)nc(C)n1	-0.81
Cc1cccc(C)c1NC(=O)Cn1c(=O)n(Cc2ccc(C(=O)NCc3ccco3)cc2)c(=O)c2sccc21	-4.42
Cn1c(=O)c2nc3ccc(NC(=O)C(F)(F)F)cc3nc2n(C)c1=O	13.8*
COc1c[nH]c(C(=O)NC(CCSC)C(=O)O)cc1=O (stereo unspecified)	0.07
Cc1ccc2nc(-c3ccc(NC(=O)C(F)(F)F)cc3)sc2c1	-2.52
COc1cc(C(c2c(C)[nH][nH]c2=O)c2c(C)[nH][nH]c2=O)ccc1OC(=O)c1ccccc1OC	0.53
